Reference: PubChem BioAssay AID1259343 (VanderVen Lab, College of Veterinary Medicine, Cornell …, 2017)
About 2,900 (47%) of roughly 6,200 compounds were called active. The set was probably picked from earlier hits. Some of the results follow. Values without a mark were called inactive. Cut-off read from the data, not from the text of the source: active = inhibition above about 50%; inactive = the rest.

assay: Mycobacterium tuberculosis growth inhibition, primary screen (AID 1259343); conditions: inhibition: at 10 µM, stronger effect = higher value; outcome: 10 uM

Row | SMILES | inhibition
1 | COc1cc(NC(=O)c2ccc(C)s2)cc(OC)c1OC | 6.84%
2 | Cn1c(=S)[nH]c2c(-c3ccccc3)csc2c1=O | 20.9%
3 | Fc1ccccc1CON=C1CCN(c2ncccn2)CC1 | 83.5% (active)
4 | CC(Cn1cccn1)NC(=O)c1ccc(Br)o1 (centres undefined) | 22.1%
5 | CCOC(=O)c1ccc(NC(=O)CSc2nc(=O)n3ccccc3n2)cc1 | 90.4% (active)
6 | O=C(Nc1ncccc1OCC1CCCCC1)c1cscn1 | 55.5% (active)
7 | COc1ccc(C(=O)Nc2cc(C3CC3)nn2-c2nc(C)c(C)c(=O)[nH]2)c(OC)c1 | 90% (active)
8 | CC(=NNC(=S)NC(C)C)c1cccs1 | 104% (active)
9 | Fc1ccccc1NC(=S)NCC1COc2ccccc2O1 (centres undefined) | 11.1%
10 | CCCc1nc(C(=O)N2C[C@H]3CC=CC[C@H]3C2)cs1 | 58.6% (active)
11 | CCCCOC(=O)Nc1cc(C)c(Cl)cc1OC | 45.3%
12 | CCOP1(=S)C(=C2N(C)c3ccccc3C2(C)C)C=NN1c1ccccc1 (centres undefined) | 27.1%
13 | CCCc1cc(=O)[nH]c(-n2nc(C)cc2NC(=O)c2ccc(C)cc2)n1 | 101% (active)
14 | CCCCCCCCc1ccc(CCC(N)(CO)CO)cc1 | 92% (active)
15 | O=C(NCc1cccc(COCc2ccco2)c1)c1ccccc1 | 14.8%
16 | OCC(O)Cn1c2ccc(Br)cc2c2cc(Br)cc(Br)c21 (centres undefined) | 17.8%
17 | CC1=NOC(Cc2ccccc2)C(=O)N1Cc1ccc(C)cc1 (centres undefined) | 30.2%
18 | NC(=O)c1cc2c(cc1-c1cccc(C(F)(F)F)c1)OCO2 | 22.9%
19 | COc1cc(NC(=O)c2ccc(Cl)s2)cc(OC)c1 | 3.54%
20 | CCNC(=O)NC(=O)C(C)Sc1nnc(Nc2ccc(C)cc2)s1 (centres undefined) | 99.2% (active)
21 | O=C(Nc1ccc(-c2cscn2)cc1)C1CCCN(Cc2ccon2)C1 (centres undefined) | inactive
22 | CC(c1nc(-c2cccs2)no1)N1CCC(c2ccccc2)CC1 (centres undefined) | -41.5%
23 | Cc1ccc(-c2cc(C(F)F)nc(S(C)(=O)=O)n2)cc1 | 90.4% (active)
24 | Cc1ccc(F)c(OCC2CN(CC(C)O)CCO2)c1 (centres undefined) | 102% (active)
25 | Cc1ccc(Sc2cncc3sc(C(N)=O)cc23)cc1 | 68% (active)
26 | Cc1ccc(CN(C)C(=O)c2cc(Br)c[nH]2)o1 | 44.1%
27 | CCCc1ccc(C(O)c2ncc(-c3ccccc3)[nH]2)cc1 (centres undefined) | 36.8%

Row | SMILES | inhibition
28 | CC1CCc2sc(-c3nnc(SCc4nc(-c5cccs5)no4)o3)cc2C1 (centres undefined) | 5.99%
29 | CCCCC1CCC(C(=O)Nc2noc3ncccc23)CC1 (centres undefined) | 99.3% (active)
30 | Cc1cc(Br)cc(Cl)c1NC(=O)C1(C)CC1(Cl)Cl (centres undefined) | -15.4%
31 | Cc1cc(C)c2ccc(O)cc2n1 | 83.4% (active)
32 | CCCOC(=O)c1ccc(NC(=O)c2cc(CCC)[nH]n2)cc1 | 65% (active)
33 | COCC(=O)N1CCC(C(=O)Nc2ccc(Oc3ccccc3F)cc2)CC1 | inactive
34 | CC(=NN=C1NC(=O)CS1)c1cc2ccccc2oc1=O | 91.1% (active)
35 | Cc1c(-c2cccc(NC(=O)Nc3ccccc3)c2)nc2ncccn12 | 18.8%
36 | CCCc1oc2cc(O)ccc2c(=O)c1Oc1ccccc1 | 80.2% (active)
37 | Cc1cc(NC(=O)CNCc2csc(-c3cnccn3)n2)ccc1Cl | 77.5% (active)
38 | CCCN(C)c1cc(Oc2ccc(C)cc2)ncn1 | 25.2%
39 | COC(=O)c1sc2c(c1N)CCC(C(C)(C)C)C2 (centres undefined) | 29.1%
40 | CCOC(=O)C(C)Sc1ncnc2c1nnn2Cc1ccc(Cl)cc1 (centres undefined) | 50.4% (active)
41 | COC(=O)CCc1c(C)nn(-c2nc(C)cc(=O)[nH]2)c1C | 43.3%
42 | Cc1cc(=O)[nH]c(-n2nc(-c3cccs3)cc2NC(=O)C2CC2)n1 | 2.59%
43 | Cc1oc(-c2ccc(Cl)cc2)nc1CN(C)Cc1ccc2nonc2c1 | 31.7%
44 | CN(Cc1nc(COc2ccccc2)no1)CC1CCOCC1 | 29.5%
45 | Cc1ccc(-c2noc(-c3ccc(Br)o3)n2)cc1 | 55.7% (active)
46 | Cc1cccc(C(=O)Nc2cc(C3CC3)nn2-c2nc(C)c(C)c(=O)[nH]2)c1 | 99.3% (active)
47 | Cc1nn(C)cc1CN(C)C(=O)c1cccc(Cl)c1 | 101% (active)
48 | Cc1cc(C)n(-c2cccc(CN(C)Cc3nc(-c4ccc5c(c4)OCO5)no3)c2)n1 | 45.7%
49 | CCCCCCCCCCCCCCCCCCN(C)C | 98.2% (active)
50 | CC(C)c1ccc(NS(=O)(=O)C2CC2)cc1 | 30.9%
51 | CCC(C)C(=O)Nc1nc(-c2ccc(Cl)cc2)c(C)s1 (centres undefined) | 70.1% (active)
52 | O=C1C=C(Nc2ccc3ccccc3c2)CCC1 | 89.7% (active)
53 | COc1ccccc1OCc1coc(-c2ccc(C)cc2C)n1 | 40.9%
54 | COc1ccc(CCC(=O)Nc2cc(C)nn2-c2nc(C)cc(=O)[nH]2)cc1 | 101% (active)
